Results published in the supplement of paper PMC7595190.

Legend:
CMK = assay: CellTox Green cytotoxicity fluorescence relative to DMSO vehicle (fold of vehicle RFU); higher = more cell death (loss of membrane integrity), active = 2 or more
Method in brief: (§1)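 MV4-11, CMK and Kasumi-1 cells were plated in 96-well black optical-bottom plates at 4.0 × 10^4 cells per well, and CellTox Green reagent was added at the time of seeding. Single compounds from the Selleckchem apoptosis library were diluted in DMSO and added at final concentrations of 0.01, 0.1 and 1 µM, with 0.1% DMSO as vehicle. Plates were kept at 37 °C and 5% CO2 and read at 24, 48 and 72 h (Ex 485 nm, Em 520 nm). Cytotoxicity reflects loss of membrane integrity and is given as fluorescence relative to the DMSO vehicle, expressed as fold.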

Kasumi-1 = assay: as above
Method in brief: as §1

Measured: CellTox Green cytotoxicity fluorescence

COc1cc([C@@H]2c3cc4c(cc3[C@H](O)[C@H]3COC(=O)[C@@H]23)OCO4)cc(OC)c1OC [Picropodophyllin]
active: CMK; 1 µM, 48 h 2.12
inactive: CMK; 0.01 µM, 24 h 0.955 | CMK; 0.01 µM, 48 h 0.958 | CMK; 0.01 µM, 72 h 0.973 | CMK; 0.1 µM, 24 h 1.06 | CMK; 0.1 µM, 48 h 1.23 | CMK; 0.1 µM, 72 h 1.08 | CMK; 1 µM, 24 h 1.34 | CMK; 1 µM, 72 h 1.58 | Kasumi-1; 0.01 µM, 24 h 0.945 | Kasumi-1; 0.01 µM, 48 h 0.978 | Kasumi-1; 0.01 µM, 72 h 0.997 | Kasumi-1; 0.1 µM, 24 h 0.993 | Kasumi-1; 0.1 µM, 48 h 0.999 | Kasumi-1; 0.1 µM, 72 h 1.06 | Kasumi-1; 1 µM, 24 h 1.16 | Kasumi-1; 1 µM, 48 h 1.35 | Kasumi-1; 1 µM, 72 h 1.48

CC1=C(O)C(=O)C=C2C1=CC=C1[C@@]2(C)CC[C@@]2(C)[C@@H]3C[C@](C)(C(=O)O)CC[C@]3(C)CC[C@]12C [Celastrol]
inactive: CMK; 0.01 µM, 24 h 0.959 | CMK; 0.01 µM, 48 h 0.961 | CMK; 0.01 µM, 72 h 0.98 | CMK; 0.1 µM, 24 h 0.946 | CMK; 0.1 µM, 48 h 0.94 | CMK; 0.1 µM, 72 h 0.932 | Kasumi-1; 0.01 µM, 24 h 0.916 | Kasumi-1; 0.01 µM, 48 h 0.923 | Kasumi-1; 0.01 µM, 72 h 0.903 | Kasumi-1; 0.1 µM, 24 h 0.954 | Kasumi-1; 0.1 µM, 48 h 0.962 | Kasumi-1; 0.1 µM, 72 h 0.952 | Kasumi-1; 1 µM, 24 h 1.23 | Kasumi-1; 1 µM, 48 h 1.43 | Kasumi-1; 1 µM, 72 h 1.47
active: CMK; 1 µM, 24 h 2.38 | CMK; 1 µM, 48 h 3.09 | CMK; 1 µM, 72 h 2.25

CC[C@H](C)[C@@H]([C@@H](CC(=O)N1CCC[C@H]1[C@H](OC)[C@@H](C)C(=O)N[C@H](C)[C@@H](O)c1ccccc1)OC)N(C)C(=O)[C@@H](NC(=O)[C@@H](NC)C(C)C)C(C)C [Monomethyl auristatin E]
active: CMK; 0.1 µM, 48 h 2.24 | CMK; 1 µM, 48 h 2.64
inactive: CMK; 0.01 µM, 24 h 1.24 | CMK; 0.01 µM, 48 h 1.82 | CMK; 0.01 µM, 72 h 1.43 | CMK; 0.1 µM, 24 h 1.52 | CMK; 0.1 µM, 72 h 1.56 | CMK; 1 µM, 24 h 1.97 | CMK; 1 µM, 72 h 1.78 | Kasumi-1; 0.01 µM, 24 h 1.06 | Kasumi-1; 0.01 µM, 48 h 1.27 | Kasumi-1; 0.01 µM, 72 h 1.44 | Kasumi-1; 0.1 µM, 24 h 1.17 | Kasumi-1; 0.1 µM, 48 h 1.42 | Kasumi-1; 0.1 µM, 72 h 1.53 | Kasumi-1; 1 µM, 24 h 1.31 | Kasumi-1; 1 µM, 48 h 1.56 | Kasumi-1; 1 µM, 72 h 1.62

O=c1[nH]c2ccccc2n1C1CCN(Cc2ccc(-c3[nH]c4cc5ncnc5cc4nc3-c3ccccc3)cc2)CC1
inactive: CMK; 0.01 µM, 24 h 1.02 | CMK; 0.01 µM, 48 h 0.991 | CMK; 0.01 µM, 72 h 0.913 | CMK; 0.1 µM, 24 h 0.983 | CMK; 0.1 µM, 48 h 0.97 | CMK; 0.1 µM, 72 h 0.906 | CMK; 1 µM, 24 h 0.966 | CMK; 1 µM, 48 h 0.967 | CMK; 1 µM, 72 h 0.949 | Kasumi-1; 0.01 µM, 24 h 0.972 | Kasumi-1; 0.01 µM, 48 h 0.961 | Kasumi-1; 0.01 µM, 72 h 0.96 | Kasumi-1; 0.1 µM, 24 h 0.969 | Kasumi-1; 0.1 µM, 48 h 0.99 | Kasumi-1; 0.1 µM, 72 h 0.958 | Kasumi-1; 1 µM, 24 h 1.08 | Kasumi-1; 1 µM, 48 h 1.29 | Kasumi-1; 1 µM, 72 h 1.35

Cc1cc2c(C(C)C)c(O)c(O)c(C=O)c2c(O)c1-c1c(C)cc2c(C(C)C)c(O)c(O)c(C=O)c2c1O
inactive: CMK; 0.01 µM, 24 h 0.986 | CMK; 0.01 µM, 48 h 0.967 | CMK; 0.01 µM, 72 h 0.952 | CMK; 0.1 µM, 24 h 0.998 | CMK; 0.1 µM, 48 h 0.982 | CMK; 0.1 µM, 72 h 0.961 | CMK; 1 µM, 24 h 0.986 | CMK; 1 µM, 48 h 0.979 | CMK; 1 µM, 72 h 0.85 | Kasumi-1; 0.01 µM, 24 h 0.96 | Kasumi-1; 0.01 µM, 48 h 0.957 | Kasumi-1; 0.01 µM, 72 h 0.955 | Kasumi-1; 0.1 µM, 24 h 0.99 | Kasumi-1; 0.1 µM, 48 h 0.973 | Kasumi-1; 0.1 µM, 72 h 0.975 | Kasumi-1; 1 µM, 24 h 0.98 | Kasumi-1; 1 µM, 48 h 0.966 | Kasumi-1; 1 µM, 72 h 0.978

Cn1c(COP(=O)(NCCBr)NCCBr)cnc1[N+](=O)[O-]
inactive: CMK; 0.01 µM, 24 h 0.974 | CMK; 0.01 µM, 48 h 0.98 | CMK; 0.01 µM, 72 h 0.991 | CMK; 0.1 µM, 24 h 0.972 | CMK; 0.1 µM, 48 h 0.996 | CMK; 0.1 µM, 72 h 1.07 | CMK; 1 µM, 24 h 0.975 | CMK; 1 µM, 48 h 1.24 | CMK; 1 µM, 72 h 1.89 | Kasumi-1; 0.01 µM, 24 h 1.03 | Kasumi-1; 0.01 µM, 48 h 0.968 | Kasumi-1; 0.01 µM, 72 h 0.958 | Kasumi-1; 0.1 µM, 24 h 0.962 | Kasumi-1; 0.1 µM, 48 h 0.956 | Kasumi-1; 0.1 µM, 72 h 0.952 | Kasumi-1; 1 µM, 24 h 0.977 | Kasumi-1; 1 µM, 48 h 0.974 | Kasumi-1; 1 µM, 72 h 0.977

CN[C@@H]1C[C@H]2O[C@@](C)([C@@H]1OC)n1c3ccccc3c3c4c(c5c6ccccc6n2c5c31)C(=O)NC4 [Staurosporine]
active: Kasumi-1; 1 µM, 48 h 2.08 | Kasumi-1; 1 µM, 72 h 2.12
inactive: CMK; 0.01 µM, 24 h 0.96 | CMK; 0.01 µM, 48 h 0.998 | CMK; 0.01 µM, 72 h 1.07 | CMK; 0.1 µM, 24 h 1.01 | CMK; 0.1 µM, 48 h 1.29 | CMK; 0.1 µM, 72 h 1.4 | CMK; 1 µM, 24 h 1.1 | CMK; 1 µM, 48 h 1.45 | CMK; 1 µM, 72 h 1.29 | Kasumi-1; 0.01 µM, 24 h 0.984 | Kasumi-1; 0.01 µM, 48 h 1.18 | Kasumi-1; 0.01 µM, 72 h 1.24 | Kasumi-1; 0.1 µM, 24 h 1.08 | Kasumi-1; 0.1 µM, 48 h 1.54 | Kasumi-1; 0.1 µM, 72 h 1.74 | Kasumi-1; 1 µM, 24 h 1.67

O=C(O)C(=O)c1cn(Cc2ccccc2)c2ccc(-c3ccc(OC(F)(F)F)cc3)cc12 [Tiplaxtinin]
inactive: CMK; 0.01 µM, 24 h 1.02 | CMK; 0.01 µM, 48 h 1.01 | CMK; 0.01 µM, 72 h 1 | CMK; 0.1 µM, 24 h 1.01 | CMK; 0.1 µM, 48 h 1.02 | CMK; 0.1 µM, 72 h 0.987 | CMK; 1 µM, 24 h 0.968 | CMK; 1 µM, 48 h 0.972 | CMK; 1 µM, 72 h 0.943 | Kasumi-1; 0.01 µM, 24 h 1.02 | Kasumi-1; 0.01 µM, 48 h 1.01 | Kasumi-1; 0.01 µM, 72 h 1.03 | Kasumi-1; 0.1 µM, 24 h 1.02 | Kasumi-1; 0.1 µM, 48 h 1.02 | Kasumi-1; 0.1 µM, 72 h 1.03 | Kasumi-1; 1 µM, 24 h 0.968 | Kasumi-1; 1 µM, 48 h 0.983 | Kasumi-1; 1 µM, 72 h 0.973

COc1ccc2c(c1)/C(=C/c1cnc[nH]1)C(=O)N2
inactive: CMK; 0.01 µM, 24 h 0.911 | CMK; 0.01 µM, 48 h 0.923 | CMK; 0.01 µM, 72 h 1.04 | CMK; 0.1 µM, 24 h 0.922 | CMK; 0.1 µM, 48 h 0.924 | CMK; 0.1 µM, 72 h 1.05 | CMK; 1 µM, 24 h 0.934 | CMK; 1 µM, 48 h 0.914 | CMK; 1 µM, 72 h 0.881 | Kasumi-1; 0.01 µM, 24 h 0.934 | Kasumi-1; 0.01 µM, 48 h 0.941 | Kasumi-1; 0.01 µM, 72 h 0.971 | Kasumi-1; 0.1 µM, 24 h 0.976 | Kasumi-1; 0.1 µM, 48 h 0.981 | Kasumi-1; 0.1 µM, 72 h 0.966 | Kasumi-1; 1 µM, 24 h 0.881 | Kasumi-1; 1 µM, 48 h 0.948 | Kasumi-1; 1 µM, 72 h 0.963

COc1cc(C)[nH]c(=O)c1CNC(=O)c1c(C)n([C@H](C)C2CCOCC2)c2ccccc12
inactive: CMK; 0.01 µM, 24 h 0.942 | CMK; 0.01 µM, 48 h 0.948 | CMK; 0.01 µM, 72 h 0.965 | CMK; 0.1 µM, 24 h 0.936 | CMK; 0.1 µM, 48 h 0.944 | CMK; 0.1 µM, 72 h 0.919 | CMK; 1 µM, 24 h 0.949 | CMK; 1 µM, 48 h 0.973 | CMK; 1 µM, 72 h 0.965 | Kasumi-1; 0.01 µM, 24 h 0.935 | Kasumi-1; 0.01 µM, 48 h 0.952 | Kasumi-1; 0.01 µM, 72 h 0.966 | Kasumi-1; 0.1 µM, 24 h 0.97 | Kasumi-1; 0.1 µM, 48 h 0.948 | Kasumi-1; 0.1 µM, 72 h 0.954 | Kasumi-1; 1 µM, 24 h 1.03 | Kasumi-1; 1 µM, 48 h 0.982 | Kasumi-1; 1 µM, 72 h 0.976
